# Data as given in PubChem BioAssay (EPA / NIEHS).
# The source made the active and inactive calls. How the source made its calls: active means hit-call score of the fitted dose curve at least 0.9, where 1 is the maximum; inactive means score below 0.9.
# Key:
# Conditions in all cases: actives raise or lower the signal
# [1] = CEETOX_H295R_OHPREG_noMTC: CeeTox H295R High-throughput Steroidogenesis Assay for OH-Pregnenolone (OHPREG), maximum tolerated concentration (MTC) filtered results only (AID 2283912)
# Summary of the method: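 Readout is HPLC-MS/MS quantification of 17alpha-hydroxypregnenolone released by forskolin-stimulated H295R cells over 48 h of chemical exposure, DMSO as baseline.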
# [2] = CEETOX_H295R_OHPROG_noMTC: CeeTox H295R High-throughput Steroidogenesis Assay for OH-Progesterone (OHPROG), maximum tolerated concentration (MTC) filtered results only (AID 2283914)
# Summary of the method: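 Analysis uses all tested concentrations, without maximum-tolerated-concentration screening by MTT. H295R cells, forskolin-primed (10 uM, 48 h), receive chemical for 48 h; hormone in medium measured by HPLC-MS/MS, with bidirectional curve fitting against DMSO.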
# [3] = CEETOX_H295R_CORTISOL_noMTC: CeeTox H295R High-throughput Steroidogenesis Assay for Cortisol, maximum tolerated concentration (MTC) filtered results only (AID 2283916)
# Summary of the method: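 H295R adrenal cells were pre-stimulated 48 h with 10 uM forskolin, then exposed 48 h to test chemical in 0.1% DMSO. Medium cortisol was measured by MTBE extraction and HPLC-MS/MS; bidirectional fit versus DMSO, concentrations not MTC-filtered.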
# [4] = CEETOX_H295R_CORTIC_noMTC: CeeTox H295R High-throughput Steroidogenesis Assay for Corticosterone (CORTIC), maximum tolerated concentration (MTC) filtered results only (AID 2283917)
# Summary of the method: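 Forskolin-stimulated (10 uM, 48 h) H295R cells are dosed 48 h with chemical in DMSO (0.1% final); corticosterone change is quantified by HPLC-MS/MS and fitted bidirectionally against DMSO, unfiltered for MTT-derived MTC.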
# [5] = CEETOX_H295R_DOC_noMTC: CeeTox H295R High-throughput Steroidogenesis Assay for DOC, maximum tolerated concentration (MTC) filtered results only (AID 2283918)
# Summary of the method: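 H295R cells prestimulated 48 h with 10 uM forskolin, then exposed 48 h to test chemical (0.1% DMSO final). Medium 11-deoxycorticosterone extracted with MTBE, quantified by HPLC-MS/MS; bidirectional fit versus DMSO, concentrations not MTC-filtered.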
# [6] = CEETOX_H295R_PROG_noMTC: CeeTox H295R High-throughput Steroidogenesis Assay for Progesterone (PROG), maximum tolerated concentration (MTC) filtered results only (AID 2283920)
# Summary of the method: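 Progesterone synthesis in the human adrenal line H295R is measured by HPLC-MS/MS after 48 h chemical exposure following 48 h forskolin (10 uM) stimulation. Activity in either direction is fitted relative to DMSO.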
# [7] = CEETOX_H295R_ANDR_noMTC: CeeTox H295R High-throughput Steroidogenesis Assay for Androstenedione (ANDR), maximum tolerated concentration (MTC) filtered results only (AID 2283915)
# Summary of the method: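 Androstenedione secreted into medium was measured by LC-MS/MS after MTBE extraction. Human adrenal H295R cells received 10 uM forskolin for 48 h before 48 h chemical exposure (0.1% DMSO). Gain or loss fitted against DMSO, including concentrations above the MTT-derived MTC.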
# [8] = CEETOX_H295R_ESTRADIOL_noMTC: CeeTox H295R High-throughput Steroidogenesis Assay for Estradiol, maximum tolerated concentration (MTC) filtered results only (AID 2283919)
# Summary of the method: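 Readout: dansyl-derivatized estradiol quantified by LC-MS/MS in medium from H295R cells dosed 48 h (0.1% DMSO) following 48 h forskolin (10 uM) prestimulation. Gain or loss of signal fitted against DMSO; no MTC filtering applied.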
# [9] = CEETOX_H295R_ESTRONE_noMTC: CeeTox H295R High-throughput Steroidogenesis Assay for Estrone, maximum tolerated concentration (MTC) filtered results only (AID 2283921)
# Protocol: (§1) CEETOX_H295R is a cell-based, multiplexed-readout assay that uses H295R, a human adrenal gland cell line, with measurements taken at 48 hours after chemical dosing in a 96-well plate.CEETOX_H295R_ESTRONE_noMTC is one of 12 assay component(s) measured or calculated from the CEETOX_H295R assay (11 hormones and 1 viability assay). It is designed to make measurements of hormone induction, a form of inducible reporter, as detected with absorbance signals by HPLC-MS-MS technology. The concentrations for these components have not been pre-filtered for the maximum tolerated concentration (MTC) based on the MTT assay (_noMTC).Data from the assay component CEETOX_H295R_ESTRONE_noMTC was analyzed into 1 assay endpoint. This assay endpoint, CEETOX_H295R_ESTRONE_noMTC, was analyzed with bidirectional fitting relative to DMSO as the negative control and baseline of activity. […]
# Cell culture and media preparation procedures were conducted in accordance with OECD Test No. 456 guidelines, with minor modifications. […] For steroid quantification, media samples were shipped to OpAns, LLC (Durham, NC) on dry ice, and samples were thawed to room temperature prior to liquid-liquid extraction. […] Steroid hormones were separated by HPLC, eluted using a reverse phase C18 gradient with electrospray positive ionization, followed by quantification by tandem mass spectrometry (MS/MS). Data were acquired on a MassHunter Workstation Acquisition version B03.01 (Agilent Technologies, Inc.) and processed using MassHunter Quantitative Analysis for QQQ. Accuracy was determined for each hormone analyte from 3 standards to determine upper and lower limits of quantification (ULOQ and LLOQ, respectively) using a 7-point standard curve. Precision and accuracy of the extraction and quantification methods were calculated as the percent relative standard deviation (%RSD) of the spiked standards and percent spiked standard recovered, respectively. […] Test medium was removed following chemical exposure, and cell viability was evaluated in the same wells by MTT. […]
# [10] = CEETOX_H295R_TESTO_noMTC: CeeTox H295R High-throughput Steroidogenesis Assay for Testosterone (TESTO), maximum tolerated concentration (MTC) filtered results only (AID 2283924)
# Protocol: as §1, with “plate.CEETOX_H295R_TESTO_noMTC” for “plate.CEETOX_H295R_ESTRONE_noMTC”, “CEETOX_H295R_TESTO_noMTC” for “CEETOX_H295R_ESTRONE_noMTC”, “CEETOX_H295R_TESTO_noMTC,” for “CEETOX_H295R_ESTRONE_noMTC,”
# Cell culture and media preparation procedures were conducted in accordance with OECD Test No. 456 guidelines, with minor modifications. […] For steroid quantification, media samples were shipped to OpAns, LLC (Durham, NC) on dry ice, and samples were thawed to room temperature prior to liquid-liquid extraction. […] Steroid hormones were separated by HPLC, eluted using a reverse phase C18 gradient with electrospray positive ionization, followed by quantification by tandem mass spectrometry (MS/MS). […]
SMILES,outcome [1],outcome [2],outcome [3],outcome [4],outcome [5],outcome [6],AC50 [1],AC50 [7],AC50 [3],AC50 [5],outcome [8],outcome [9],AC50 [10],AC50 [2]
CCOC(=O)c1ccccc1C(=O)OCC,inactive,inactive,inactive,inactive,inactive,inactive,,,,,,,,
CCOP(=S)(OCC)SCS(=O)(=O)CC,,inactive,,inactive,,inactive,43 µM (active),37.9 µM (active),45 µM (active),33.5 µM (active),inactive,inactive,45.4 µM (active),
CCOc1ccc(C(C)(C)COCc2cccc(Oc3ccccc3)c2)cc1,inactive,,inactive,inactive,inactive,inactive,,,,,inactive,inactive,,13.2 µM (active)
CCOC(=O)c1ccccc1N,inactive,,inactive,inactive,inactive,inactive,,,,,inactive,inactive,,41.3 µM (active)
